Compound activity as filed in PubChem BioAssay.
hcDAF12 agonist = H. contortus DAF-12 activation, primary screen. HEK293 hcDAF-12 lit1-tk-luc reporter, luminescence; 0% DMSO, 100% Δ7-dafachronic acid. activation, % at 6.8 µM. hit rate 1.4% among 370,000. AID 652067;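 active means activation above the mean of all tested compounds plus 3 SD, cut at about 5.5% in these data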;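 further: 100% = response to 3 µM Δ7-dafachronic acid high control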
hgDAF-12 ag = hgDAF-12 agonism, primary luciferase screen | activation, % at 6.8 µM | hit rate 1.8% among 370,000 | AID 687014 | HEK293 GAL4-hgDAF12 UAS-luciferase reporter, agonist luminescence; normalized to butyrate control;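 active means activation above a cutoff set at the mean of all screened compounds plus 3 SD, cut at about 10% in these data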;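 further: 0% = DMSO wells and 100% = sodium butyrate wells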
APP 5'UTR act = APP 5'UTR luciferase reporter activation; SH-SY5Y APP 5'UTR luciferase reporter, luminescence; zero percent = DMSO vehicle wells; activation, % at 2 µM; hit rate 1% among 190,000;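 active means activation above a set limit, based on mean plus 3 SD of controls, cut at about 140% in these data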
NF-kB neuron act = compounds increasing NF-kB expression in human neuronal cells. NF-kB reporter expression; hits give high values. fold change at 12.5 µM. hit rate 1.6% among 190,000. AID 1239; in the data active means fold change above about 3.3
ssDAF-12 act = activators of S. stercoralis DAF-12 nuclear receptor; HEK293 ssDAF-12/GRIP1 lit1-tk-luc reporter, luminescence; % of 3 µM dafachronic acid response; activation, % at 6.8 µM; hit rate 1% among 370,000;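 active means activation above the mean over all tested compounds plus 3 SD, cut at about 0.9% in these data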;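 further: 0% = DMSO-only wells and 100% = 3 µM delta7-dafachronic acid wells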
hgDAF12 conf = hgDAF-12 agonism, confirmation assay; shares compounds with hgDAF-12 ag; activation, % at 6.8 µM; HEK293 GAL4-hgDAF12 luciferase reporter, agonist mode; percent of butyrate response; hit rate 80% among 3,300;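 active means mean activation over triplicate wells above the hit cutoff derived from the earlier primary screen, cut at about 11% in these data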;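 further: 0% = DMSO low control and 100% = 2 mM sodium butyrate high control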
LXR ag 2 = activates human LXR-beta, counter-screen for DAF-12 agonists; shares compounds with hgDAF-12 ag; HEK293 Gal4-LXR luciferase reporter, 24 h; activation, % at 6.8 µM; 3,300 tested, under 10 active; AID 743051;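 active means mean activation of the triplicate above a set limit carried over from the primary screen, none filed active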
Target sequence (P55055 whole entry, looked up, the tested form may be a part): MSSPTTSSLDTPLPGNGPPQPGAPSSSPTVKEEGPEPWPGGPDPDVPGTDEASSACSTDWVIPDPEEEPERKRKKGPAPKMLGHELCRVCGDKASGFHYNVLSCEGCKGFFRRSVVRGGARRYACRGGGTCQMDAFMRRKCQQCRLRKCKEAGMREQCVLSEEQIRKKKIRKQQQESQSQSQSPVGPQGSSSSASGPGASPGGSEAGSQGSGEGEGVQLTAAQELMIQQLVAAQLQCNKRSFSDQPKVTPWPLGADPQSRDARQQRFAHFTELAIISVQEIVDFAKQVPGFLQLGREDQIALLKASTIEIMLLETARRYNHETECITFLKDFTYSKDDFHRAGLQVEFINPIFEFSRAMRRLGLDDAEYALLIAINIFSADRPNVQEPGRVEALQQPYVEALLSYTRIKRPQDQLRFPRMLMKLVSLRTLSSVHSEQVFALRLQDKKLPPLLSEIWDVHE
* hit, by the source's call; nt = no result shown. A selection: hits, their analogues and other compounds. The true share with any hit is near 3.4%.

SMILES | hcDAF12 agonist | hgDAF-12 ag | APP 5'UTR act | NF-kB neuron act | ssDAF-12 act | hgDAF12 conf | LXR ag 2
O=C(CN(C(=O)CNS(=O)(=O)c1ccccc1)c1ccc2c(c1)OCCO2)NCc1ccco1 | -1.0 | 15.4* | -6.4 | 1.29 | -1.0 | 1.0 | 0.0
COc1ccc(C(=O)NCC(=O)OCC(=O)NCCC2=CCCCC2)cc1 | -0.4 | -0.3 | 17.3 | 1.06 | -1.0 | nt | nt
COC(=O)c1ccccc1Oc1ccc(NC(=O)c2ccco2)cc1 | -0.9 | 13.5* | nt | nt | -1.4 | -1.7 | 0.0
Cc1nn2c(N)c(-c3ccccc3)cnc2c1-c1ccc(Cl)cc1 | 3.1 | 13.9* | nt | nt | 0.7 | 16.5* | 0.5
Nc1nc2ccccc2n1C(=O)c1ccco1 | 3.3 | 8.6 | 131.0 | 3.11 | -0.7 | nt | nt
c1nc2nc3c(c(N4CCCC4)n2n1)CCCC3 | -1.0 | -1.9 | nt | nt | -1.1 | nt | nt
CC(=O)c1ccc(NC(=O)/C(Cl)=C/c2ccccc2)cc1 | 3.7 | 16.7* | 167.8* | 6.42* | 0.3 | 12.0* | 0.9
CC(C)CN1CCN(Cc2cc3ccccc3[nH]2)CC1CCO (configuration not stated) | 4.1 | -0.3 | nt | nt | 0.1 | nt | nt
CCOC(=O)c1c(C)[nH]c(N=Nc2ccc(C)cc2)c1C | 3.3 | 14.9* | 140.8* | 4.07* | 0.1 | 18.1* | 0.7
CC(C)C[C@@H]1COc2cc(Br)ccc2S(=O)(=O)N1Cc1cn(Cc2ccc(C(F)(F)F)cc2)nn1 | -1.5 | 1.0 | nt | nt | -1.7 | nt | nt
NC(=O)c1ccsc1NC(=O)c1coc2ccccc2c1=O | 1.1 | 13.7* | 166.9* | 2.16 | -0.3 | 19.0* | 0.7
Cc1ccc(CN[C@@H]2CC[C@@]34CCCN3C(=O)CCC[C@H]4C2)o1 | -0.7 | -1.7 | nt | nt | -1.6 | nt | nt
Cc1ccc(CNC(=O)CCn2c(=O)oc3ccccc32)cc1 | 0.2 | 13.3* | nt | nt | -0.4 | 0.6 | 0.0
Cc1cc2sc(NC(=O)c3ccco3)nc2cc1Cl | 3.5 | 13.7* | nt | nt | -0.7 | 19.9* | 0.9
O=C(NCCc1cccc(F)c1)c1cc2ccccn2n1 | 0.7 | 13.6* | nt | nt | -0.3 | 12.5* | 0.4
Cc1ccc(Nc2nnc(SCC3CCCCO3)s2)cc1 (configuration not stated) | 3.6 | 3.7 | 5.3 | 1.79 | -0.4 | nt | nt
C=CCN1C(C(=O)OC)CN(Cc2cn(Cc3ccc(C)cc3)nn2)CCS1(=O)=O (configuration not stated) | -0.8 | -1.6 | nt | nt | -1.2 | nt | nt
Cc1ccc(NC(=O)/C(Cl)=C\c2ccccc2)cc1 | 6.4* | 16.6* | nt | nt | 1.6* | 20.5* | 1.3
O=C(Nc1ccc(Cl)cc1F)c1ccccc1Br | 5.2 | 15.5* | 120.2 | 5.73* | -1.3 | 14.2* | 0.8
CN(CCO)C1CN(Cc2cn(Cc3ccccc3F)nn2)S(=O)(=O)C1 (configuration not stated) | -0.6 | 0.2 | nt | nt | -0.9 | nt | nt
CCOC(=O)c1cc(-c2ccc3c(c2)OCCO3)n[nH]1 | 5.3 | 19.1* | 113.0 | 4.48* | -0.1 | 17.1* | 0.8
CC(=O)NNc1nc2ccccc2s1 | 3.4 | -0.4 | 0.6 | 1.1 | 0.3 | nt | nt
N#C/C(=C(/O)c1ccco1)c1nc2ccccc2[nH]1 | 1.4 | 22.1* | 15.3 | 2.93 | 1.2* | 22.8* | 0.2
COc1ccc(C(=O)C=Cc2ccc(OCc3ccccc3)c(OC)c2)cc1OC | -2.7 | -6.1 | nt | nt | -2.2 | nt | nt
CCO/N=C(\N)c1[nH]ncc1Br | 2.0 | 0.5 | nt | nt | -0.5 | nt | nt
SMILES | hcDAF12 agonist | hgDAF-12 ag | APP 5'UTR act | NF-kB neuron act | ssDAF-12 act | hgDAF12 conf | LXR ag 2
C=CCN1[C@H](CC(C)C)COc2cccc(F)c2S1(=O)=O | -0.3 | 0.3 | nt | nt | -0.9 | nt | nt
COc1c(C)cccc1C(=O)Nc1ccc(N2CCOCC2)c(Cl)c1 | 4.0 | 21.2* | 154.0* | 6.07* | 0.7 | 15.1* | 0.8
CN(C)CCCNc1cc(-c2ccccc2)nc2cc(-c3cccc(F)c3)nn12 | 0.5 | 2.4 | nt | nt | -0.4 | nt | nt
O=C(/C=C/Nc1ccc(Oc2ccccc2Cl)cc1)c1ccco1 | 2.4 | 14.6* | 92.7 | 6.21* | -0.1 | 16.6* | 0.6
Cc1ccc2nc(-c3ccc(O)cc3)c(Nc3ccc4c(c3)OCCO4)n2c1 | 4.0 | 16.5* | 23.6 | 1.44 | -0.3 | -0.5 | 0.0
CC(/C=C/c1ccco1)=N\NC(=O)c1cccc(Cl)c1 | 2.5 | 5.6 | 27.9 | 1.66 | -0.4 | nt | nt
CCn1c(SCC(=O)NCCc2ccc(OC)c(OC)c2)nc2c([nH]c3ccccc32)c1=O | 3.8 | 2.6 | nt | nt | 0.5 | nt | nt
COc1ccc(-c2cc(C(=O)NN=Cc3ccc(O)c(OC)c3)[nH]n2)cc1 | -0.6 | 7.2 | nt | nt | -1.4 | nt | nt
CCOC(=O)c1[nH]c2cc(OC)c(OC)cc2c1N | 1.1 | -1.1 | -4.2 | 0.54 | -1.4 | nt | nt
O=c1cc(-c2ccccc2)oc2cccc(O)c12 | -1.4 | 4.2 | nt | nt | -0.1 | nt | nt
O=C(Nc1ccc(N2CCOCC2)c(Cl)c1)c1cccc(F)c1 | 4.1 | 14.3* | 109.2 | 5.53* | 0.4 | 16.0* | 0.6
Cc1ccc(-c2cc(-c3nnc(SCc4cccc5ccccc45)n3N)[nH]n2)cc1 | -5.0 | -2.2 | nt | nt | -1.9 | nt | nt
COC(=O)C1CN(Cc2ccc(OC)cc2)CCS(=O)(=O)N1Cc1cn(Cc2ccc(F)cc2)nn1 (configuration not stated) | -2.5 | -1.1 | nt | nt | -1.6 | nt | nt
Cc1cc(NC(=O)c2cccc(F)c2)ncc1NC(=O)c1ccco1 | 2.6 | 14.7* | 139.5* | 3.64* | -0.1 | 11.6* | 0.6
Cc1ccc(-c2nnc(SCc3ccccc3F)o2)cc1 | 5.7* | 15.8* | 142.3* | 7.34* | 0.5 | 15.0* | 0.8
Cc1ccccc1NC(=O)c1cnc2ccccn2c1=O | 4.2 | 16.4* | 104.5 | 1.82 | 0.3 | 15.6* | 0.9
Cc1cc(Br)ccc1SCC(=O)OCC(O)=C(C#N)c1nc2ccccc2[nH]1 | 3.9 | -0.4 | nt | nt | -0.6 | nt | nt
CN(C)c1ccc(CNc2nc3ccccc3n2C)cc1 | 5.2 | 14.7* | nt | nt | -1.0 | 17.4* | 0.8
O=C(COc1ccc(C(=O)c2ccccc2)cc1)Nc1ncccc1O | -1.1 | 1.8 | nt | nt | -0.5 | nt | nt
Cc1ccc2c(CN(C)Cc3ccccc3)cc(=O)oc2c1 | 2.1 | 13.5* | nt | nt | 0.5 | 10.7* | 0.6
Cc1ccc2[nH]c(C(F)(F)F)cc(=O)c2c1 | -2.9 | -3.4 | nt | nt | -2.1 | nt | nt
